Values joined by “and” are separate entries in the source; they are usually repeats but may differ in a detail not shown here. Identical values can stand only once. The campaign covered roughly 5,500 compounds. About 2,000 (36%) were called active. Inconclusive results (about 18%) are left out. No stated cut-off is given here; in the data, active means normalized growth mostly below about 0.91 (no sharp cut-off); inconclusive means no clear call, values can overlap the other calls; inactive means mostly above about 0.92. This is one part of the list.
Experiment: chemical genetic growth profiling, strain panel (AID 1159580);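 further: tested at 20 µM; growth read once vehicle control cultures reached saturation at 30 °C; 1 = growth at the plate median or of vehicle wells; lower values mean less growth of the strain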
Conditions: S. cerevisiae deletion strains, growth OD

Measured: normalized growth

O=c1c(O)c(-c2ccc(O)cc2O)oc2cc(O)cc(O)c12
inactive: locus YKL009W, strain mrt4, active compounds read low 1.01 | locus YKL068W, active compounds read low 1.01 | locus YKL085W, strain MDH1 (second series), active compounds read low 0.999 | locus YKL085W, strain MDH1, active compounds read low 0.999 | locus YKL160W, strain elf1, active compounds read low 0.989 | locus YKL190W, strain CNB1, active compounds read low 1 | locus YKR001C, strain vps1, active compounds read low 1.01 | locus YKR026C, strain gcn3, active compounds read low 0.975 | locus YKR091W, strain srl3, active compounds read low 0.996 | locus YLL001W, strain dnm1, active compounds read low 0.983 | locus YLL026W, active compounds read low 1 | locus YLL041C, strain sdh2, active compounds read low 0.999 | locus YLR027C, strain aat2, active compounds read low 1.01 | locus YLR039C, strain RIC1, active compounds read low 1.04 | locus YLR058C, strain SHM2, active compounds read low 0.984 | locus YLR102C, strain apc9, active compounds read low 1.01 | locus YLR113W, strain HOG1, active compounds read low 1 | locus YLR221C, strain rsa3, active compounds read low 0.963 | locus YLR258W, strain gsy2, active compounds read low 0.985 | locus YLR262C, strain YPT6 (second series), active compounds read low 0.966 | locus YLR262C, strain YPT6, active compounds read low 1.06 | locus YLR268W, strain sec22, active compounds read low 1.03 | locus YLR320W, strain mms22, active compounds read low 0.959 | locus YLR330W, strain CHS5, active compounds read low 1.01 | locus YLR342W, strain FKS1 (second series), active compounds read low 0.965 | locus YLR342W, strain FKS1, active compounds read low 0.974 | locus YLR357W, strain rsc2, active compounds read low 0.924 | locus YLR370C, strain arc18, active compounds read low 0.988 | locus YLR371W, strain rom2, active compounds read low 0.995 | locus YLR384C, strain iki3, active compounds read low 1 | locus YLR418C, strain cdc73, active compounds read low 1.05 | locus YML016C, strain PPZ1, active compounds read low 0.972 | locus YML032C, strain rad52, active compounds read low 1 | locus YML120C, strain ndi1, active compounds read low 0.994 | locus YML124C, strain tub3, active compounds read low 1.02 | locus YMR058W, strain fet3, active compounds read low 0.932 | locus YMR078C, strain ctf18, active compounds read low 1.03 | locus YMR125W, strain sto1, active compounds read low 1 | locus YMR129W, active compounds read low 1.01 | locus YMR205C, strain PFK2, active compounds read low 0.98 | locus YMR223W, strain ubp8, active compounds read low 0.986 | locus YMR231W, strain pep5, active compounds read low 0.991 | locus YMR263W, strain SAP30, active compounds read low 0.996 and 1.01 | locus YMR307W, strain GAS1, active compounds read low 0.942 | locus YNL067W, strain RPL9B, active compounds read low 1 | locus YNL071W, strain lat1, active compounds read low 1 | locus YNL128W, strain TEP1, active compounds read low 1 | locus YNL175C, strain NOP13, active compounds read low 1.01 | locus YNL183C, strain NPR1, active compounds read low 0.961 | locus YNL197C, strain WHI3, active compounds read low 1.01 | locus YNL209W, strain ssb2, active compounds read low 0.991 | locus YNL224C, strain SQS1, active compounds read low 1.03 | locus YNL233W, strain BNI4, active compounds read low 0.988 | locus YNL248C, strain rpa49, active compounds read low 0.976 | locus YNL250W, strain rad50, active compounds read low 1.01 | locus YNL271C, strain bni1, active compounds read low 0.993 | locus YNL298W, strain CLA4, active compounds read low 1 | locus YNL307C, strain MCK1, active compounds read low 1.02 | locus YNL322C, strain KRE1 (second series), active compounds read low 0.987 | locus YNL322C, strain KRE1, active compounds read low 1 | locus YNR049C, strain mso1, active compounds read low 1 | locus YNR052C, strain pop2, active compounds read low 0.992 | locus YOL006C, strain TOP1, active compounds read low 1.01 | locus YOL012C, strain htz1 0.825 | locus YOL147C, strain pex11, active compounds read low 1.02 | locus YOR001W, strain rrp6, active compounds read low 0.996 | locus YOR061W, strain CKA2, active compounds read low 0.97 | locus YOR069W, strain VPS5, active compounds read low 0.992 | locus YOR070C, strain gyp1, active compounds read low 0.989 | locus YOR080W, strain dia2, active compounds read low 0.994 | locus YOR083W, strain WHI5 (second series), active compounds read low 1.01 | locus YOR083W, strain WHI5, active compounds read low 0.974 | locus YOR106W, strain vam3, active compounds read low 0.931 | locus YOR136W, strain idh2, active compounds read low 1.02 | locus YOR144C, strain elg1, active compounds read low 1.02 | locus YOR184W, strain ser1, active compounds read low 1.01 | locus YOR231W, strain MKK1, active compounds read low 0.988 | locus YOR265W, strain rbl2, active compounds read low 0.991 | locus YOR270C, strain vph1, active compounds read low 0.872 | locus YOR290C, strain snf2, active compounds read low 0.976 | locus YOR316C, strain cot1, active compounds read low 1.01 | locus YPL051W, strain arl3, active compounds read low 0.952 | locus YPL055C, strain LGE1, active compounds read low 1 | locus YPL078C, strain atp4, active compounds read low 0.994 | locus YPL106C, strain sse1, active compounds read low 0.916 | locus YPL240C, strain hsp82, active compounds read low 0.997 | locus YPL241C, strain CIN2, active compounds read low 1 | locus YPL256C, strain CLN2, active compounds read low 0.974 | locus YPR119W, strain clb2, active compounds read low 1.02 | locus YPR141C, strain kar3, active compounds read low 1.01 | locus YPR163C, strain tif3, active compounds read low 1.02 | locus YPR167C, strain met16, active compounds read low 0.995 | strain wtn01, active compounds read low 1.02
